Binding signal data for 1 sequence are collected here from article PMC7862700, “An all-to-all approach to the identification of sequence-specific readers for epigenetic DNA modifications on cytosine”.

What all share (experiment): DAPPL (digital affinity profiling via proximity ligation, sequencing); 10 mM Tris-HCl pH 7.5, 50 mM NaCl, 1 mM DTT, 4% glycerol, room temperature, 30 min; GST-TFs on glutathione beads, 16-mer random dsDNA library, 0.1% formaldehyde crosslink after washing; high values mean tight binding
Conditions in all cases: protein: recombinant; tags: N-terminal GST; dsDNA, one strand shown

Assay [1] addresses T1, FLI1 (Homo sapiens, UniProt Q01543 1-452).
T1 sequence: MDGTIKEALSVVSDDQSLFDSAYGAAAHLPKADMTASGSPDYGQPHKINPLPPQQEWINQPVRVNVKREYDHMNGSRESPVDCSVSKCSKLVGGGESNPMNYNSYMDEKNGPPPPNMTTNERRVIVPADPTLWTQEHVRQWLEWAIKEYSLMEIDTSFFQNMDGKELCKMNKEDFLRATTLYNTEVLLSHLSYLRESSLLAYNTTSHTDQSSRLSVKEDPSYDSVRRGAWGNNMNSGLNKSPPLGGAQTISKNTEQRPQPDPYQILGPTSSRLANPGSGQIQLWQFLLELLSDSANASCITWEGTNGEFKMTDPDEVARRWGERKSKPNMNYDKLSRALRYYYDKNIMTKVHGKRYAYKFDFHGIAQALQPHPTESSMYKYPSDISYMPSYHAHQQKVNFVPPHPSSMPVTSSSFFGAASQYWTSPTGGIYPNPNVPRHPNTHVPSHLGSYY
The method in brief:
(§1)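 Human transcription factors fused to GST were expressed in yeast, captured on glutathione beads, given DNA barcodes and pooled with a GST-only negative control. Pools were incubated with 200 nmole of a 16-mer random double-stranded DNA library in Tris/NaCl/DTT/glycerol buffer at room temperature for 30 min. They were then washed, crosslinked with 0.1% formaldehyde, proximity-ligated (BsaI/T4 ligase, 1 h, 37 °C), PCR-amplified and sequenced on an Illumina NextSeq500. Binding signal is each 6-mer's read frequency for a factor divided by its frequency for the GST control.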

Assay [2] addresses T2, ELK1 (Homo sapiens, UniProt P19419 1-428).
T2 sequence: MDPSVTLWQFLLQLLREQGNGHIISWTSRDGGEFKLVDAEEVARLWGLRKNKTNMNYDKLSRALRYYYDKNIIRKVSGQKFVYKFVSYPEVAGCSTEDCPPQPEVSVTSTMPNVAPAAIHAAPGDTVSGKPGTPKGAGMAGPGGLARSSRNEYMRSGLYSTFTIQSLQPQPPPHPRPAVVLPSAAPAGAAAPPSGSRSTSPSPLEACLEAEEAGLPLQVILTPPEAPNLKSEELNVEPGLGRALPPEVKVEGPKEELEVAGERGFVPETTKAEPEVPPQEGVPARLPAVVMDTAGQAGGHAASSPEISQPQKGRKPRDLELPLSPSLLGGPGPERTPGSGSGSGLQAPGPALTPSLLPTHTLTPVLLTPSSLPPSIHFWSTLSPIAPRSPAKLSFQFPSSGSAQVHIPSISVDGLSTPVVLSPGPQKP
The method in brief:
as §1

For assay [3], the target named is T3, GABPA (Homo sapiens, UniProt Q06546 1-454).
T3 sequence: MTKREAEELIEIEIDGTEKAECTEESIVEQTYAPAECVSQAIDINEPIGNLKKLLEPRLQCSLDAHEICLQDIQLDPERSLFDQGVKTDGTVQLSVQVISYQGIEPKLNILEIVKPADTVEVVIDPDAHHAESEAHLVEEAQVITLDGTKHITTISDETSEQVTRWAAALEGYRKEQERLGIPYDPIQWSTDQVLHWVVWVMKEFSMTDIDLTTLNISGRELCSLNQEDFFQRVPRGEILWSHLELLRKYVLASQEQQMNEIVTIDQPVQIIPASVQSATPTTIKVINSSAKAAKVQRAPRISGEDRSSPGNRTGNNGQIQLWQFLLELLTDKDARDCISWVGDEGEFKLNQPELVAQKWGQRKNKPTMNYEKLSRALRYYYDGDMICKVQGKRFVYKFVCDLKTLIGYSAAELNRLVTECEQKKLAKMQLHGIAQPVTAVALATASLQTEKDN
The method in brief:
as §1

The target in assay [4] is ELF1 (Homo sapiens, UniProt P32519 1-619). The method in brief: as §1
Assay [5] deals with T4, SPIC (Homo sapiens, UniProt Q8N5J4 1-248).
T4 sequence: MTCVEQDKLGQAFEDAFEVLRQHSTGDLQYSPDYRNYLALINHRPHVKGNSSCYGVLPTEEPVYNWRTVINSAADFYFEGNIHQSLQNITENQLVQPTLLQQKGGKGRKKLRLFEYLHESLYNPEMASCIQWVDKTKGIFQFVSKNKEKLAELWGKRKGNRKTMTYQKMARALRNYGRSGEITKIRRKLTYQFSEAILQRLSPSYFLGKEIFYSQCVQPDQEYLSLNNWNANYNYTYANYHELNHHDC
The gist of the method:
as §1

Assay [6] addresses ELF4 (Homo sapiens, UniProt Q99607 1-663). The method in brief:
as §1

For assay [7], the target named is T5, ELK4 (Homo sapiens, UniProt P28324-2 1-405).
T5 sequence: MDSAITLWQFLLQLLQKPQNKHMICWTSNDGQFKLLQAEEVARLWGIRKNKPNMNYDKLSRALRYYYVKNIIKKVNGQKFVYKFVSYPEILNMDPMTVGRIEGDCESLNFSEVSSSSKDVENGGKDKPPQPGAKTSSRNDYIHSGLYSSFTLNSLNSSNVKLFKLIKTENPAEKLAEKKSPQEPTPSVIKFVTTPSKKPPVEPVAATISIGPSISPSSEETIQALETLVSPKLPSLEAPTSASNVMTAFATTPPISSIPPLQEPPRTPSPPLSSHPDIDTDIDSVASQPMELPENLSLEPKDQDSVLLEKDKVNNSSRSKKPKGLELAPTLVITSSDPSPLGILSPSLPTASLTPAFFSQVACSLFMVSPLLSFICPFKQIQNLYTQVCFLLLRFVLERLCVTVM
The gist of the method: as §1

The target of assay [8] is T6, ETV2 (Homo sapiens, UniProt O00321 1-342).
T6 sequence: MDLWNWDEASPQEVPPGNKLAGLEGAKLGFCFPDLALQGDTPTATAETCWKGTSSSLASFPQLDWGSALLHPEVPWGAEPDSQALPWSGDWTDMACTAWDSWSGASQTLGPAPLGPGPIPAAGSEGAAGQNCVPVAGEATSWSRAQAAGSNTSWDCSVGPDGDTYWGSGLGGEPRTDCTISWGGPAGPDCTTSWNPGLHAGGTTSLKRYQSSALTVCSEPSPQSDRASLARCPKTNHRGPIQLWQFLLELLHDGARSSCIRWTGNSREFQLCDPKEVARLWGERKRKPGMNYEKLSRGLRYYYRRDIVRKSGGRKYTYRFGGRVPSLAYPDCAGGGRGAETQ
The method in brief: as §1

In assay [9] the target is T7, ELF3 (Homo sapiens, UniProt P78545 1-371).
T7 sequence: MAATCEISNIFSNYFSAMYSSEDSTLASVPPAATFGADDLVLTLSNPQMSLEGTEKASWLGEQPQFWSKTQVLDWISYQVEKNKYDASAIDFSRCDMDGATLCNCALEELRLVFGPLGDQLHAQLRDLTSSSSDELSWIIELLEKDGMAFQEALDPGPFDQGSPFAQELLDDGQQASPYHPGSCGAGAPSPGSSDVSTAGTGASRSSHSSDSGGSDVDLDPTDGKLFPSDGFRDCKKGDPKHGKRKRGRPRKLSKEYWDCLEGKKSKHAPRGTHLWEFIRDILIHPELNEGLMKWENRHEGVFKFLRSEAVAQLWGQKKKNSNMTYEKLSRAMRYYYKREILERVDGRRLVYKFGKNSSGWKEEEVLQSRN
The method in brief: as §1

Assay [10] deals with ETV1 (Homo sapiens, UniProt P50549 1-477). The gist of the method: as §1
Assay [11] addresses T8, ERF (Homo sapiens, UniProt P50548 1-548).
T8 sequence: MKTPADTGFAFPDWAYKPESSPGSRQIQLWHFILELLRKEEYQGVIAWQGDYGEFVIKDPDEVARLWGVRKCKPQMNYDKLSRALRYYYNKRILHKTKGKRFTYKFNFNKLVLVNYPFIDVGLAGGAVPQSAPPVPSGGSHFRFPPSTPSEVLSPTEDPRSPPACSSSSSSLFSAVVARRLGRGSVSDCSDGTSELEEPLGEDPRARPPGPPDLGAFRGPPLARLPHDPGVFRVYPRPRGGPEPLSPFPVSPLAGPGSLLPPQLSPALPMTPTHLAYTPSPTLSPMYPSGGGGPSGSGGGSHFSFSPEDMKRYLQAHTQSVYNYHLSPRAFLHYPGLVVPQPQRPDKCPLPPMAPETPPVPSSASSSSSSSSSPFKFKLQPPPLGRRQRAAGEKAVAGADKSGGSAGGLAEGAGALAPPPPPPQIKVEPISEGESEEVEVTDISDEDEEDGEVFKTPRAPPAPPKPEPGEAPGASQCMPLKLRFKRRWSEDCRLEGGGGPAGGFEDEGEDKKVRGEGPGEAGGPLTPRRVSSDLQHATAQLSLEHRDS
The method in brief: as §1

Assay [12] addresses T9, ETV7 (Homo sapiens, UniProt Q9Y603 1-341).
T9 sequence: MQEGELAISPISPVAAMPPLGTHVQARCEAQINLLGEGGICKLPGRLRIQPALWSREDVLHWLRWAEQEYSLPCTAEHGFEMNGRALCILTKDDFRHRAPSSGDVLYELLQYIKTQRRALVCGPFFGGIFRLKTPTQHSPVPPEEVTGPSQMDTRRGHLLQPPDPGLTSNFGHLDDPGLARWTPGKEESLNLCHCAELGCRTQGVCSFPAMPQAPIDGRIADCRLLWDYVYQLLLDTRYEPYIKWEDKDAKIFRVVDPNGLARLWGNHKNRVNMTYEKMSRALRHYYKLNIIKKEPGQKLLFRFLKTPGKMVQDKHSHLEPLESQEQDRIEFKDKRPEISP
The gist of the method: as §1

Assay [13] deals with T10, ETV3 (Homo sapiens, UniProt P41162-2 1-143).
T10 sequence: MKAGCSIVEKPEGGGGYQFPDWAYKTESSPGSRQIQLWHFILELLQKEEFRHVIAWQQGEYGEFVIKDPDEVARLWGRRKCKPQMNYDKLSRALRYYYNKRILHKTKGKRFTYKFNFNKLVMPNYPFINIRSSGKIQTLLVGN
The method in brief:
as §1

ELF4, sequence (Q99607 whole entry): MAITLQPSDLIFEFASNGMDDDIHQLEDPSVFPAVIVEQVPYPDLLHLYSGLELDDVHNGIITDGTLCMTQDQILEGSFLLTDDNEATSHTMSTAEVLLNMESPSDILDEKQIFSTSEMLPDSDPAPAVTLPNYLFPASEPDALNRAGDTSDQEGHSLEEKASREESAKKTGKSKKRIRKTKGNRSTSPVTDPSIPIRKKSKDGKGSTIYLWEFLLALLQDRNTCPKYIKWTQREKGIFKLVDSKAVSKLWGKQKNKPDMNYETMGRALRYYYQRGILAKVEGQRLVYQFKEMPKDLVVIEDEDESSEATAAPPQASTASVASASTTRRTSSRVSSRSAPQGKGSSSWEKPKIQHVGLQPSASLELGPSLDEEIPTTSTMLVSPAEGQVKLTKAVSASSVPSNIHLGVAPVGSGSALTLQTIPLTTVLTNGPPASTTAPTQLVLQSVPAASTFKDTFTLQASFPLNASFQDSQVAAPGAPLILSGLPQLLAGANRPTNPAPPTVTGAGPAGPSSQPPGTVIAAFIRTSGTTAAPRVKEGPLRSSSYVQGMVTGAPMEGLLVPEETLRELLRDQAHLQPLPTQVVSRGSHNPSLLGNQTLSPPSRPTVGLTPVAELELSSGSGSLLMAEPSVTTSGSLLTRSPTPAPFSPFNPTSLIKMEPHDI
ETV1, sequence (P50549 whole entry): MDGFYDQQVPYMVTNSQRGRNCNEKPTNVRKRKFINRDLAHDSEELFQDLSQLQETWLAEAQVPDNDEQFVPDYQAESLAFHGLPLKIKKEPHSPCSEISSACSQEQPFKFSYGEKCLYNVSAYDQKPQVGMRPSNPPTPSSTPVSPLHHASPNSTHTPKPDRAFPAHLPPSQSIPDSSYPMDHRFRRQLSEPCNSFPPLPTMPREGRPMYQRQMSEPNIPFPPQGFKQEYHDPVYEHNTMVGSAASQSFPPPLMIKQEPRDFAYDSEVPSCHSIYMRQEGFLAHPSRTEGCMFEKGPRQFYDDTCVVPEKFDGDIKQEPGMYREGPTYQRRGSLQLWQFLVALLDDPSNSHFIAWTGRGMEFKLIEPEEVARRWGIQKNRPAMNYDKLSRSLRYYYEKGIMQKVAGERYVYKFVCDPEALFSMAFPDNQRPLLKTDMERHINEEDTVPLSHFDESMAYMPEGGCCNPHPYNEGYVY
ELF1, sequence (P32519 whole entry): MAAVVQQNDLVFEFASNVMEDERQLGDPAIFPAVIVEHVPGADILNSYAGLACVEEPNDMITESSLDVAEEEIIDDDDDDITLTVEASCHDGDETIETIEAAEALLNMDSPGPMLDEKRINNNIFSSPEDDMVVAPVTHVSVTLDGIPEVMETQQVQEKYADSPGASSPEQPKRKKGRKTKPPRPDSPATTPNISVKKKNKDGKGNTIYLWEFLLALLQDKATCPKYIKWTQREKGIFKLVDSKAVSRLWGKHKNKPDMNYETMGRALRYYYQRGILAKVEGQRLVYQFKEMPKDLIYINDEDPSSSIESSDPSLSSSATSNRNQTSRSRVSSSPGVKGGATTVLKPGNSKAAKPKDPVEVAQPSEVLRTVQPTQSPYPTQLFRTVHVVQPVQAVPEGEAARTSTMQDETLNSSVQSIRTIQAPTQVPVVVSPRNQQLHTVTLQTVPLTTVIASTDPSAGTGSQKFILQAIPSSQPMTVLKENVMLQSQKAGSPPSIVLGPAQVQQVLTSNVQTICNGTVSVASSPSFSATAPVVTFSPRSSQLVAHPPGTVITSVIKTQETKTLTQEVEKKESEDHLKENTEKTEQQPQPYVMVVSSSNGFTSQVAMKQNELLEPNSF

As to ACTTGA, the binding signal is 1.1 fold enrichment (6-mer frequency, TF over GST control) in assay [1]; 1.1 fold enrichment (6-mer frequency, TF over GST control) in assay [2]; 1 fold enrichment (6-mer frequency, TF over GST control) in assay [3]; 1.02 fold enrichment (6-mer frequency, TF over GST control) in [4]; 1 fold enrichment (6-mer frequency, TF over GST control) in assay [5]; 1.07 fold enrichment (6-mer frequency, TF over GST control) in [6]. The binding signal in assay [7] is 1.14 fold enrichment (6-mer frequency, TF over GST control); in [8], 1.13 fold enrichment (6-mer frequency, TF over GST control); in [9], 1.04 fold enrichment (6-mer frequency, TF over GST control); in assay [10], 1.07 fold enrichment (6-mer frequency, TF over GST control); in assay [11] it was 1.01 fold enrichment (6-mer frequency, TF over GST control); in assay [12], 1.08 fold enrichment (6-mer frequency, TF over GST control). In addition, in assay [13], the binding signal was 1.07 fold enrichment (6-mer frequency, TF over GST control).
